# Legend:
# Experiment in all cases: PBM binding z-score (relative to random genomic background probes); higher = stronger binding; sequences stand for … in GC…GCGATTGACAGCGTAGAATGAAGG
# [1] = tested on: RARb homodimer (NR concentration 270 nM)
# Method in brief: (§1)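 Binding z-scores were set against random background probes. The data came from custom Agilent 4×180K protein-binding microarrays carrying double-stranded probes with 34-nt variable regions, incubated 1 h with ligand-free nuclear receptor dimers. Partner-specific antibodies detected binding, and scanned fluorescence was regression-normalized.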
# [2] = tested on: RARg:RXRa (NR concentration 270 nM, RXRa partner concentration 90 nM)
# Method in brief: as §1
# [3] = tested on: RARg homodimer (NR concentration 270 nM)
# Method in brief: as §1
# [4] = tested on: RXRa DBDmut IVT, anti-RXR (DBD mutation: RXRa K156A/R161A, NR concentration 90 nM)
# Method in brief: as §1
# [5] = tested on: RXRa homodimer (NR concentration 180 nM)
# Method in brief: as §1
# [6] = tested on: THRa:RXRa (NR concentration 90 nM, RXRa partner concentration 90 nM)
# Method in brief: as §1
# [7] = tested on: THRa homodimer (NR concentration 90 nM)
# Method in brief: as §1
# [8] = tested on: VDR homodimer (NR concentration 270 nM)
# Method in brief: as §1
Sequence,PBM binding z-score [1],PBM binding z-score [2],PBM binding z-score [3],PBM binding z-score [4],PBM binding z-score [5],PBM binding z-score [6],PBM binding z-score [7],PBM binding z-score [8]
CTCGAAAGGTCGTCCTCAGGTGAGTATACCAAAC,3,5.29,4.2,2.35,4.82,4.13,1.94,1.84
CGAACTAGGTCACTAGGACAGTGAAGAGGTTGGA,3.02,3.58,4.16,1.22,2.07,2.71,0.967,0.00359
CGAACTAGGTCAGAACAGGACATTGAAGGATGAT,2.12,2.57,3.4,0.96,1.41,3.72,0.36,0.369
CAAACTAGGTCAAGGGGTCAAAGTCCGCTTCCCG,5.65,8,7.19,2.98,8.47,4.64,2.49,4.55
CCTACAGGGCCAAAGGTCATTGATTCCAATGCTC,4.75,6.13,5.66,1.95,7.35,3.46,0.651,2.73
CGTCTAAGTTCAAGGTAACGTAACAGAAAGCAGC,2.51,3.53,4.06,4.62,2.82,3.09,2.02,3.41
CCTAGTTGGTCAAGGTCTCACACGCTATAGGTAC,1.32,0.677,1.21,1.08,0.272,0.956,1.03,0.887
CCTACTGGGCCAACAAGGTCATTGATGCCGATAA,3.24,2.97,2.76,0.655,3,3.4,2.41,3.7
CCTAGTTGGTCAGGGGGTCACACACCGGATATGA,4.05,5.83,4.22,0.886,6.18,3.88,2.28,3.16
TAGCCTAGGTCATTGGACCAGTATAGTACGCATC,2.73,3.97,4.37,1.43,3.1,2.85,0.854,1.54
CCTGCTAGGTCAAGGGTCAGCTAAAGCAGCTCGC,4.91,6.68,6.43,1.48,7.49,3.95,1.24,1.03
CAAACTAGGTCACGAAAGGTCAAAGTGGAATGAC,5.92,7.79,8.41,2.4,8.35,5.24,2.81,3.84
TCGAGTAGGTTACGGGGGCATTCGGGGATGAAGA,2.34,3.52,2.38,1.85,2.92,4.01,1.63,3.83
AGAATGAGGTTAAGATTAGGGAAACAGAATACAT,0.693,1.98,1.56,1.13,2.57,2.63,0.72,0.435
CGAACTAGGTCAAAGCACAGTGAAAGGCGACGTA,2.34,3.89,4.07,1.58,2.66,2.37,0.0185,0.261
CTATGTAAGTTAAGGGGGTCATTCAGTTTGAAAG,3.7,4.43,3.19,3.07,5.16,3.78,2.28,5.94
CGAACTAGGTCAAAGGACAGTGAAAGGCGACGTA,2.83,3.94,4.27,1.3,3.33,2.58,0.464,0.47
CTATGTAGGTTAAGGGGGTCTTTCAGTTTGAAAG,1.69,1.56,1.25,0.662,1.48,1.94,0.841,1.31
TTACCAAAGTGAAAGGTCGTTGATGCACGCCTTG,1.87,1.64,1.01,0.293,2.65,1.34,-0.34,1.41

Sequence,PBM binding z-score [1],PBM binding z-score [2],PBM binding z-score [3],PBM binding z-score [4],PBM binding z-score [5],PBM binding z-score [6],PBM binding z-score [7],PBM binding z-score [8]
CTCGAAAGGTCGTGCTTAGGTGAGTATACCAAAC,3.07,5.09,3.82,2.24,4.91,4.2,1.11,1.05
CCGACTAGGTTACGAGGGGGCATTCAGTGCGAAT,2.21,2.97,2.26,1.5,1.62,3.52,0.757,3.12
CCGAGTAGGTTACGAGGGGGCATTCGGTGCGAAT,2.06,3.04,2.32,0.865,2.22,3.76,0.298,3.61
AATACAGGGTCACTAGGCCCGAGTAGGTACGAAT,2.85,5.05,4.72,2.31,5.31,3.09,0.859,2.26
CCTTACGGGTCACGGTTATAGCACGGGTGGTACG,3.58,5.47,5.06,0.501,6.44,3.28,0.418,1.26
CCTACTGGGCCATTCAGAGGTCATCGATCATATG,4.27,4.89,3.64,0.733,4.44,3.34,1.72,3.03
ATATGTAGGATATCGGGTCATTCAGTTTGCGCAT,2.18,1.75,1.44,1.12,2.23,3.15,2.18,2.6
TCGAGTAGATTACGGGGGCATTCAGGGATGAAGA,1.26,1.41,0.834,1.65,1.35,3.66,0.874,3.02
CCGAGTAGGTTACGAGGGGGCATTCAATGCGAAT,1.91,3.12,2.47,1.05,2.2,3.78,0.33,2.09
TAGCCTCGGTCATTCAGGGGCCAGTATAGAAAGC,2.44,3.5,3.37,-0.617,0.151,1.46,-0.717,-0.088
CCTTACGGGTCACTTACAGGTTATAGCATTTGGA,3.2,5.65,4.51,2.19,4.62,2.95,0.577,1.66
TTACCAAGGTGAAAGGTCGTTGAGGCACGCCTTG,2.61,4.52,2.03,0.589,6.39,3.49,0.818,1.32
CCGAGTAGGTTACCAGGGGGCATTCAGTGCGAAT,2.4,2.93,2.52,0.717,2.06,3.68,0.758,3.64
CCGAGTAGGTTCCGAGGGGGCATTCAGTGCGAAT,1.62,1.66,1.02,1.42,1.12,2.38,1.1,3.91
CCGAGTAGGTTACGAGGGGCCATTCAGTGCGAAT,1.53,1.3,1.23,0.177,0.889,3.34,-0.418,0.802
AGTGAAAGTTCAGGACGAGGTAACGTAAAGCACG,3.13,4.55,4.38,2.84,2.54,3.93,1.95,2.34
CGAACTAGGTCAAAGGACAGTGGAAGGCGACGTA,3.07,3.62,4.31,1.4,2.94,2.5,0.274,0.241
CGTCGAAGGTCAATGCTAGGTCAGTGAAAGCATT,5.11,7.62,6.84,2.5,5.4,4.28,1.03,1.91
CGTCCAAGGTCCATGCTAGGTCAGTGAAAGCATT,2.62,1.41,1.22,1.41,0.238,2.73,0.766,1.07

Sequence,PBM binding z-score [1],PBM binding z-score [2],PBM binding z-score [3],PBM binding z-score [4],PBM binding z-score [5],PBM binding z-score [6],PBM binding z-score [7],PBM binding z-score [8]
CTATGTAGGTTAAGGGGGTCATGCAGTTTGAAAG,4.24,5.46,4.16,2.12,6.12,4.11,2.49,5
CTATGTAGGTGAAGGGGGTCATTCAGTTTGAAAG,3.79,4.75,3.55,2.11,5.63,3.88,1.67,5.55
CCGAGTAGGTTACGAGGGGGCATTCCGTGCGAAT,1.89,3.09,2.37,1.01,2.12,3.56,0.446,2.75
CTAGGTAGGTTAAGGGGGTCATTCAGTTTGAAAG,3.87,4.95,3.79,1.97,5.77,3.78,2.19,5.84
GCTTACGGGTCAAAGGTTATAGTATGAATAGAAT,3.5,6.8,4.72,2.7,9.39,3.99,0.429,1.88
CCTACTGGGCAAAAAAGGTCATTGATGCCGATAA,4.17,4.03,4.11,0.33,4.81,3.57,0.0156,2.05
CGTCAAAGTTCTAGGTAACGTAACAGAAAGCAGC,-0.287,0.0968,0.323,0.31,0.135,0.719,0.349,-0.0157
CGAACTAGCTCACCAGGACAGTGAAGAGGTTGGA,0.0882,-0.448,-0.336,0.0205,-0.153,0.96,0.613,-0.481
CGAACTAGGTCCTTGACAGGACAGTGAATAGTAA,-0.115,0.0551,-0.0699,0.0443,-0.00915,0.388,-0.275,-0.117
TCGAGTAGGTTACGGAGGCATTCAGGGATGAAGA,0.171,0.578,0.4,-0.134,0.833,1.1,-0.655,-0.549
TCTTGTAGATCAAAGCTTAAGAAAGCCGAAGCCT,-0.931,-0.422,-0.665,0.503,-0.173,-0.444,-1.01,-0.74
CGAACTTGGTCACCAGGACAGTGAAGAGGTTGGA,1.06,0.959,1.47,-0.0208,0.727,1.63,0.644,-0.0725
ATATGTAGGTTAGGATCATTCAGAAAGTAGGGAA,0.531,0.593,0.675,0.541,1.01,0.577,0.347,0.616
AGAATGAGGTTATACGTAGGTCAGGGAAGAAAGT,3.18,6.03,2.35,1.74,3.96,3.74,1.44,1.87
TCGAGTAGGTTACGGGGGCACTCAGGGATGAAGA,2.3,3.39,2.3,1.2,2.84,3.4,1.09,1.68
GCTAGTTGGTCAGTAAATGGTCACACACCGGTCG,1.28,0.401,0.586,0.286,0.551,-0.021,-0.105,0.116
CCGAGTAGGTCACGAGGGGGCATTCAGTGCGAAT,4.35,6.3,6.32,2.29,5.11,4.54,0.959,3.61
TCATATAGGTAATAAAGGTGAAAGTCGGCATCTA,1.76,1.51,0.992,1.83,2.06,1.59,0.669,0.491
